# Experimental data taken from the supplement of paper PMC8728848.
# Only a selection was taken, and the strongest signals are over-represented in it overall.
# B1: DC-ASGPR L+GEE (Homo sapiens) (protein)
# chain: MTRTYENFQYLENKVKVQGFKNGPLPLQSLLQRLRSGPCHLLLSLGLGLLLLVIICVVGFQNSKFQRDLVTLRTDFSNFTSNTVAEIQALTSQGSSLEETIASLKAEVEGFKQERQAGVSELQEHTTQKAHLGHCPHCPSVCVPVHSEMLLRVQQLVQDLKKLTCQVATLNNNGEEASTEGTCCPVNWVEHQDSCYWFSHSGMSWAEAEKYCQLKNAHLVVINSREEQNFVQKYLGSAYTWMGLSDPEGAWKWVDGTDYATGFQNWKPGQPDDWQGHGLGGGEDCAHFHPDGRWNDDVCQRPYHWVCEAGLGQTSQESH
# What was measured:
# Experiment in all cases: glycan array binding signal (z-score within array); higher = stronger binding
# Conditions in all cases: glycan notation: IUPAC condensed, linker removed
# [1] = target: GalNAc(b1-3)Gal(a1-4)Gal(b1-4)GlcNAc
# Procedure, shortened: (§1)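 Glycan array binding is given as a within-array Z-score, which can be read as non-binding when negative. The arrays, 3228 of them, came from the Consortium for Functional Glycomics database and were retained only where the protein sequence was available. Z-scores were averaged across arrays of the same protein sequence at different concentrations or buffers and across linkers.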
# [2] = target: GalNAc(b1-3)Gal(a1-4)Gal(b1-4)GlcNAc(b1-3)Gal(b1-4)Glc
# Procedure, shortened: as §1
# GalNAc6S(b1-4)GlcNAc = target: GalNAc6S(b1-4)GlcNAc
# Procedure, shortened: as §1
# [3] = target: GlcNAc(a1-4)Gal(b1-4)GlcNAc
# Procedure, shortened: as §1
# [4] = target: GlcNAc(b1-2)[GlcNAc(b1-4)]Man(a1-3)[GlcNAc(b1-4)][GlcNAc(b1-2)Man(a1-6)]Man(b1-4)GlcNAc(b1-4)GlcNAc
# Procedure, shortened: as §1
# [5] = target: GlcNAc(b1-3)Gal(b1-4)GlcNAc(b1-3)Gal(b1-4)GlcNAc(b1-2)[GlcNAc(b1-3)Gal(b1-4)GlcNAc(b1-3)Gal(b1-4)GlcNAc(b1-6)]Man(a1-6)[GlcNAc(b1-3)Gal(b1-4)GlcNAc(b1-3)Gal(b1-4)GlcNAc(b1-2)Man(a1-3)]Man(b1-4)GlcNAc(b1-4)[Fuc(a1-6)]GlcNAc
# Procedure, shortened: as §1
# [6] = target: GlcNAc(b1-3)Gal(b1-4)GlcNAc(b1-3)Gal(b1-4)GlcNAc(b1-3)Gal(b1-4)GlcNAc(b1-2)Man(a1-3)[GlcNAc(b1-3)Gal(b1-4)GlcNAc(b1-3)Gal(b1-4)GlcNAc(b1-3)Gal(b1-4)GlcNAc(b1-2)Man(a1-6)]Man(b1-4)GlcNAc(b1-4)[Fuc(a1-6)]GlcNAc
# Procedure, shortened: as §1
# [7] = target: GlcNAc(b1-3)Gal(b1-4)GlcNAc(b1-3)Gal(b1-4)GlcNAc(b1-3)Gal(b1-4)GlcNAc(b1-3)Gal(b1-4)GlcNAc(b1-2)Man(a1-3)[GlcNAc(b1-3)Gal(b1-4)GlcNAc(b1-3)Gal(b1-4)GlcNAc(b1-3)Gal(b1-4)GlcNAc(b1-3)Gal(b1-4)GlcNAc(b1-2)Man(a1-6)]Man(b1-4)GlcNAc(b1-4)[Fuc(a1-6)]GlcNAc
# Procedure, shortened: as §1
# [8] = target: GlcNAc(b1-3)Gal(b1-4)GlcNAc(b1-6)[Gal(b1-3)]GalNAc
# Procedure, shortened: as §1
# GlcNAc(b1-3)GalNAc = target: GlcNAc(b1-3)GalNAc
# Procedure, shortened: as §1
# GlcNAc(b1-6)GalNAc = target: GlcNAc(b1-6)GalNAc
# Procedure, shortened: as §1
# Kdn(a2-3)Gal(b1-4)GlcNAc = target: Kdn(a2-3)Gal(b1-4)GlcNAc
# Procedure, shortened: as §1
# [9] = target: Man(a1-2)Man(a1-3)[Man(a1-2)Man(a1-6)]Man
# Procedure, shortened: as §1
# [10] = target: Neu5Ac(a2-3)Gal(b1-3)GalNAc(b1-4)[Neu5Ac(a2-8)Neu5Ac(a2-3)]Gal(b1-4)Glc
# Procedure, shortened: as §1
# [11] = target: Neu5Ac(a2-3)Gal(b1-3)GlcNAc(b1-6)GalNAc
# Procedure, shortened: as §1
# [12] = target: Neu5Ac(a2-3)Gal(b1-4)GlcNAc(b1-3)Gal(b1-4)GlcNAc(b1-2)Man(a1-3)[Neu5Ac(a2-3)Gal(b1-4)GlcNAc(b1-3)Gal(b1-4)GlcNAc(b1-2)Man(a1-6)]Man(b1-4)GlcNAc(b1-4)GlcNAc
# Procedure, shortened: as §1
# [13] = target: Neu5Ac(a2-3)Gal(b1-4)GlcNAc(b1-3)Gal(b1-4)GlcNAc(b1-6)[Gal(b1-3)]GalNAc
# Procedure, shortened: as §1
# [14] = target: Neu5Ac(a2-3)Gal(b1-4)GlcNAc(b1-6)GalNAc
# Procedure, shortened: as §1
# [15] = target: Neu5Ac(a2-3)Gal(b1-4)GlcNAc(b1-6)[Gal(b1-3)]GalNAc
# Procedure, shortened: as §1
# [16] = target: Neu5Ac(a2-3)Gal(b1-4)[Fuc(a1-3)]GlcNAc6S
# Procedure, shortened: as §1
# Neu5Ac(a2-3)GalNAc = target: Neu5Ac(a2-3)GalNAc
# Procedure, shortened: as §1
# [17] = target: Neu5Ac(a2-6)Gal(b1-4)GlcNAc(b1-2)Man
# Procedure, shortened: as §1
# [18] = target: Neu5Ac(a2-6)Gal(b1-4)GlcNAc(b1-2)Man(a1-3)[GlcNAc(b1-2)Man(a1-6)]Man(b1-4)GlcNAc(b1-4)GlcNAc
# Procedure, shortened: as §1
# [19] = target: Neu5Ac(a2-6)Gal(b1-4)GlcNAc(b1-2)Man(a1-6)[GlcNAc(b1-2)Man(a1-3)]Man(b1-4)GlcNAc(b1-4)GlcNAc
# Procedure, shortened: as §1
# [20] = target: Neu5Ac(a2-8)Neu5Ac(a2-3)[Gal(b1-3)GalNAc(b1-4)]Gal(b1-4)Glc
# Procedure, shortened: as §1
# [21] = target: Neu5Gc(a2-3)Gal(b1-3)GlcNAc
# Procedure, shortened: as §1
# [22] = target: Neu5Gc(a2-8)Neu5Gc(a2-3)Gal(b1-4)GlcNAc
# Procedure, shortened: as §1
# [23] = target: Neu5Gc(a2-8)Neu5Gc(a2-6)Gal(b1-4)GlcNAc
# Procedure, shortened: as §1
binder,measurement,setting,value
B1,glycan array binding signal (z-score),[1],4.33
same,glycan array binding signal (z-score),[2],4.06
same,glycan array binding signal (z-score),GalNAc6S(b1-4)GlcNAc,1.11
same,glycan array binding signal (z-score),[3],-0.367
same,glycan array binding signal (z-score),[4],-0.37
same,glycan array binding signal (z-score),[5],0.194
same,glycan array binding signal (z-score),[6],-0.283
same,glycan array binding signal (z-score),[7],0.512
same,glycan array binding signal (z-score),[8],-0.411
same,glycan array binding signal (z-score),GlcNAc(b1-3)GalNAc,-0.439
same,glycan array binding signal (z-score),GlcNAc(b1-6)GalNAc,3.71
same,glycan array binding signal (z-score),Kdn(a2-3)Gal(b1-4)GlcNAc,-0.074
same,glycan array binding signal (z-score),[9],-0.348
same,glycan array binding signal (z-score),[10],-0.319
same,glycan array binding signal (z-score),[11],6.64
same,glycan array binding signal (z-score),[12],-0.164
same,glycan array binding signal (z-score),[13],-0.553
same,glycan array binding signal (z-score),[14],3
same,glycan array binding signal (z-score),[15],-0.019
same,glycan array binding signal (z-score),[16],-0.418
same,glycan array binding signal (z-score),Neu5Ac(a2-3)GalNAc,-0.223
same,glycan array binding signal (z-score),[17],0.432
same,glycan array binding signal (z-score),[18],-0.362
same,glycan array binding signal (z-score),[19],-0.328
same,glycan array binding signal (z-score),[20],0.544
same,glycan array binding signal (z-score),[21],-0.017
same,glycan array binding signal (z-score),[22],-0.146
same,glycan array binding signal (z-score),[23],-0.204
